Source: PubChem
NPC1 prom act: activators of NPC1 promoter; Huh7 NPC1 promoter luciferase reporter, 24 h; Potency, µM (top dose mostly 9.22 µM), usual class: activators; actives 2.4% (n = 320,000); further: nearly all actives have a fitted effect of over 60% in size
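Compounds in DMSO were transferred onto Huh7 NPC1-luciferase reporter cells pre-incubated 2 h; after 24 h at 37 °C, Amplite reagent was dispensed and luminescence recorded 10 min later.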
Luc counter: Kinase-Glo luciferase inhibition (counter-screen); Kinase-Glo luciferase, ATP luminescence, 8 min; Potency, µM (top dose mostly 38.3 µM), most hits filed as inhibitors; actives 0.28% (n = 200,000); further: nearly all actives have a fitted effect of over 60% in size
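Inhibition of Kinase-Glo luciferase light generation was assessed at 10 uM ATP in pH 7.2 imidazole buffer, with luminescence measured after eight minutes at ambient temperature.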
SMN2 splice up: SMN2 splice variant enhancement; HEK293 SMN2-luciferase splicing reporter, luminescence, 30-36 h; Potency, µM (doses to about 46.1 µM), actives largely listed as activators; actives 2.8% (n = 210,000); AID 1458; further: nearly all actives have a fitted effect of over 55% in size
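qHTS luciferase splicing reporter: luminescence rises when SMN2 exon 7 is included in transfected HEK293 cells. Compound exposure lasted 30-36 h at 37C, with 4.5 mM final sodium butyrate as control, followed by a ONE-Glo read.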
ELG1 genotox: inducers of genotoxicity in HEK293T ELG1-luciferase cells. HEK293T ELG1-luciferase reporter, luminescence, 16 h. Potency, µM (titrated, usually from 46 µM), hits mostly activators. actives 1.3% (n = 330,000). AID 504466; further: nearly all actives have a fitted effect of over 60% in size
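Quantitative HTS format in 1536-well plates. HEK293T ELG1-luciferase reporter cells receive test compound and are incubated 16 hr at 37 °C, 5% CO2; ONE-Glo added, 30 min room temperature, then luminescence read.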
FLuc counter: counter-screen for miR-21 project: firefly luciferase inhibitors or activators | purified FLuc, Km substrates, luminescence inhibition | AID 588342 | Potency, µM (titrated, usually from 57.5 µM), most hits filed as inhibitors | P08659 | actives 6.9% (n = 360,000); further: nearly all actives have a fitted effect of over 55% in size
Target sequence (P08659 whole entry, looked up): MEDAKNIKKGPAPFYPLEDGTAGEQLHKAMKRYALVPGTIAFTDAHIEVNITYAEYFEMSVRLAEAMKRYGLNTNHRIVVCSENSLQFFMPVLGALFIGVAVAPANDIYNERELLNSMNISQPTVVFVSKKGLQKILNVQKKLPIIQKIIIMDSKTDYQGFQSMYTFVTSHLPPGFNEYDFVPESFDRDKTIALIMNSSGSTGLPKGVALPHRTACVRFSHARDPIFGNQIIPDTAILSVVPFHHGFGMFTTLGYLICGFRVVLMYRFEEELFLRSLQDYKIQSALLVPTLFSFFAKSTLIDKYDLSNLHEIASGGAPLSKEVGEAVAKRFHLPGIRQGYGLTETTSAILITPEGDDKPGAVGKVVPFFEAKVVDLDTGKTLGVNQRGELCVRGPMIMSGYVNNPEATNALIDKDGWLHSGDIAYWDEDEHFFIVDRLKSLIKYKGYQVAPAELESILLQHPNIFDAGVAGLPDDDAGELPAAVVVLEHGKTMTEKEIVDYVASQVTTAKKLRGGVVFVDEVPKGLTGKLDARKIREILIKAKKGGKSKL
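Purified P. pyralis luciferase, 10 nM final, with Km-level 10 uM D-luciferin and 10 uM ATP in 50 mM Tris acetate pH 7.5, 10 mM Mg acetate, 0.01% Tween-20, 0.05% BSA; 6-point qHTS titration about 60 µM downward; luminescence read.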
Rab9 promoter act: activates the Rab9 promoter; Huh7 Rab9 promoter-luciferase reporter, luminescence, 24 h; Potency, µM (doses to about 9.22 µM), actives largely listed as activators; actives 2.8% (n = 320,000); AID 485297; further: nearly all actives have a fitted effect of over 60% in size
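Cells were plated at 1500 per well in reduced-serum medium with 10% FBS and left 2 h. Compound in DMSO was then added for 24 h at 37 °C. Reporter signal was read by luminescence after 10 min with luciferase detection reagent.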
Hits are given with their value; 0 = inactive; ? = inconclusive; - = no result shown; [ ] = dose if it differs, or a comment. Hits are enriched below; roughly 7.3% of the tested compounds scored in any of these assays. The call rests on the fitted dose curve; in most records, active means well fitted curve in the direction sought with a large enough effect; inconclusive means small, poorly fitted or top-dose-only effect, or another doubt; inactive means no such curve, though single readings can be large; an effect the other way counts as inactive or inconclusive.

SMILES	NPC1 prom act	Luc counter	SMN2 splice up	ELG1 genotox	FLuc counter	Rab9 promoter act
NC(=O)Cc1nc(-c2ccc(Br)cc2)cs1	0	0	0	0	?	0
Cc1cccc(C(=O)n2c(=S)nc3ccccn32)c1	0.56µM	14µM	4.5µM	?	0.48µM	0.45µM
CC(C)(C)NC(=O)CN(Cc1ccc2c(c1)OCO2)C(=O)CCC(=O)Nc1nccs1	0	0	-	0	0	0
Cn1cc(/C=N/NC(=O)c2ccccc2O)c2ccccc21	?	-	-	0	4.8µM	0
Cc1ccc(C)c(OCc2nc3ccccc3n2C)c1	-	-	0	-	?	-
CCN(CC)C(=O)c1sc2c(c1C)c(=O)n(Cc1ccccc1)c(=O)n2Cc1c(C)cc(C)cc1C	-	-	-	-	0	-
CCOC(=O)c1c(NC(=O)c2c(-c3ccccc3)noc2C)sc(C)c1-c1ccccc1	0	0	0.71µM	0	0	0
CCOC(=O)c1sc(NC(=O)c2ccc(C)s2)cc1C	?	0	22µM	0	0.85µM	1.1µM
CCOc1ccccc1NC(=O)C1CCN(S(=O)(=O)c2ccc3[nH]c4c(c3c2)CCCCC4)CC1	-	-	-	-	0	-
Cc1ccc(NC(=O)COC(=O)CCC(=O)c2cccs2)c(Br)c1	0	-	-	0	0	0
CCOC(=O)CCc1c(C)c2ccc(OCC)c(C)c2oc1=O	0	0	0	0	12µM	0
Cc1ccc(NC(=O)Cc2ccsc2)cc1Cl	0	-	-	0	?	0
Cc1cccc(C(=O)O/N=C(\N)c2ccc(Cl)cc2)c1	0.4µM	-	-	?	1.9µM	1.8µM
CCCCN1CC(c2nc3ccccc3n2CCCCOc2ccc(C)c(C)c2)CC1=O (stereo unspecified)	-	-	-	-	0	-
Nc1nc(SCc2ccc([N+](=O)[O-])cc2)c2ncn([C@@H]3O[C@H](CO)[C@H](O)[C@H]3O)c2n1	-	0	?	-	-	-
Cc1ccc(C(=O)Oc2ccc(N3C(=O)CCC3=O)c(C)c2)cc1	0	0	0	0	2.7µM	0
O=C(OCc1csc(-c2ccccc2)n1)c1cccs1	?	?	0	?	0.54µM	?
COc1ccc(C(=O)CC(=O)c2ccc(C(C)(C)C)cc2)cc1	-	0	0	-	-	-
CCCCN(CC)CCCNC(=O)C1CCN(c2nc3ccc(CC)cc3s2)CC1	-	-	0	-	19µM	-
CCOC(=O)c1c(NC(=O)c2cc(-c3ccc(Br)cc3)on2)sc(C)c1C	-	-	0	-	0	-
Cc1ccc(-c2nc3c4ccccc4n(CC(=O)N4CCN(c5ccc(F)cc5)CC4)c(=O)n3n2)cc1	-	-	-	-	0	-
CC(=O)N1CCCN(Cc2cn(-c3cccc(C)c3)nc2-c2cccc(F)c2)CC1	0	-	-	0	17µM	0
Cc1ccc(S(=O)(=O)c2nc(S(=O)(=O)c3ccc(C)cc3)c(NCCCOC(C)C)s2)cc1	-	-	0	-	0	-
COc1cc(/C=C2\CCC(C3CCCC3)C2=O)cc(OC)c1OC (stereo unspecified)	0	-	-	0	?	0
N[C@@](CCc1ccccc1)(C(=O)O)c1ccccc1	-	0[7.66 µM]	0[9.22 µM]	-	-	-
SMILES	NPC1 prom act	Luc counter	SMN2 splice up	ELG1 genotox	FLuc counter	Rab9 promoter act
Cc1nc2ccc(Oc3ccccc3)cc2s1	0	-	-	0	17µM	0
Oc1csc(Cc2nc(-c3ccc(Br)cc3)cs2)n1	3.16µM	0	?	?	?	3.55µM
NC(=O)c1sc2nc3c(cc2c1N)CCCCCC3	2.5µM	-	-	0	19µM	?
CCCCN(C)C(=O)C1CCCN(c2ncnc3onc(C)c23)C1 (stereo unspecified)	-	-	-	-	0	-
Cc1ccc(NC(=O)c2ccccc2Cl)c(Cl)c1	0	0	0	0	19µM	?
COC(=O)C1=C(C(=O)OC)[C@@H]2Nc3ccccc3[C@@]23C[C@@H](C(=O)OC)N(S(=O)(=O)c2ccc(C#N)cc2)C3=N1	-	0[7.66 µM]	0[9.22 µM]	-	-	-
COc1ccc(/C=N\NC(=O)COc2ccccc2Cl)cc1Cn1nc(C)cc1C	0	0	0	0	0	0
CNc1oc(/C=C/c2cccc(OC)c2)nc1C#N	0	-	-	21µM	15µM	0
